Measurements reported in PubChem BioAssay AID1851 (National Center for Advancing Translational Sciences (NCATS), 2009).
Hit rate of the full screen: of about 16,000 compounds, about 5,700 (36%) were called active. About 24% were inconclusive and are not listed. Calls come from the whole dose curve; as a rule, active = well fitted curve in the direction sought with a large enough effect; inconclusive = small, poorly fitted or top-dose-only effect, or effect the other way; inactive = no such curve, though single readings can be large or run the other way. This is one part of the list.

The compounds below were run against Cytochrome P450 1A2 (Homo sapiens) (UniProt P05177) (assay: Cytochrome panel assay with activity outcomes). Conditions: recombinant CYP, pro-luciferin dealkylation, luminescence, p450-cyp1a2; series mostly up to 57.1 µM; activity, negative = inhibition: at the top concentration.
Cytochrome P450 1A2 (Homo sapiens), sequence (P05177 whole entry, looked up): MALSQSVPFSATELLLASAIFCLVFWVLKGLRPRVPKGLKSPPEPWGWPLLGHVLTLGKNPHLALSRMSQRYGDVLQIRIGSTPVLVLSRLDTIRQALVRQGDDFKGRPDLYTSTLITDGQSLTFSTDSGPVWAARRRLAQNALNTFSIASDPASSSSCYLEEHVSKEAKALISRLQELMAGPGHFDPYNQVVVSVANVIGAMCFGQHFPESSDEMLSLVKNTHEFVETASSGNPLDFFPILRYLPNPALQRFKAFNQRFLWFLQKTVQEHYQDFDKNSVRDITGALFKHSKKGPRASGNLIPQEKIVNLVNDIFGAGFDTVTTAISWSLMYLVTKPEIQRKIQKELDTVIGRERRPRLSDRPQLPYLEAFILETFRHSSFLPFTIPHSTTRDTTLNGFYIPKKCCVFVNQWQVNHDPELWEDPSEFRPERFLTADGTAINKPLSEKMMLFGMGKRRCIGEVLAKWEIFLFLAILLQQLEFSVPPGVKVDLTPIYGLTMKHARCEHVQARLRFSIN
% is set by controls: 0 for no effect and ±100 for the full control effect.

activity, negative = inhibition, inactive:
CC(=O)Nc1ccc(NC(=O)c2ccccc2CC[N+](=O)[O-])cc1 -12.1%
O=C(NNC(=O)C1CCCCC1)c1cnccn1 5.27%
O=C(c1ccccc1)c1ccc(OCCn2cnc3ccccc3c2=O)cc1 -15.9%
C#CCCCO/N=C1/C[C@@H](O)[C@@H](O)[C@@H]2[C@@H]3C(=O)N(Cc4ccccc4)C(=O)[C@H]3CC[C@H]12 0.662% [at 11.4 µM]
COc1cc(-c2[o+]c3cc(O)cc(O)c3cc2O)cc(O)c1O -19.9% [at 2.29 µM]
Cc1cccc(C)c1NC(=O)c1cc2c(=O)c3ccccc3oc2nc1C(F)(F)F -28.1%
CCCC(=O)N1CCN(c2ccc(NC(=O)c3ccc(OCC)c([N+](=O)[O-])c3)cc2)CC1 -8.1%
O=C(c1ccccc1)N(Cc1ccco1)C1CCS(=O)(=O)C1 (centres undefined) -7.86%
CC(=O)N(O)CCCCCNC(=O)CCC(=O)N(O)CCCCCNC(=O)CCC(=O)N(O)CCCCCN -5.91% [at 25.6 µM]
CC[C@@H](C)[C@H]1O[C@]2(CC[C@@H]1C)C[C@@H]1C[C@H](C/C=C(/C)[C@H](O[C@@H]3C[C@H](OC)[C@H](O[C@@H]4C[C@H](OC)[C@@H](O)[C@H](C)O4)[C@H](C)O3)[C@@H](C)/C=C\C=C3CO[C@@H]4[C@H](O)C(C)=C[C@@H](C(=O)O1)[C@]34O)O2 (tested in a mixture with another compound) -15.8%
CN(C(=O)Cn1nnc(-c2cccc(C(F)(F)F)c2)n1)C1CCCCC1 -15.3%
COc1ccccc1CN1CCC2(CC1)CCN(C(=O)c1c(C)noc1C)CC2 -17.2%
O=C(O)CCC(=O)Nc1ccc(C(=O)N2CCCCC2)cc1 -4.13%
O=C(NNC(=O)c1ccncc1)c1ccncc1 -7.18% [at 11.4 µM]
CCOC(=O)Cc1csc(NS(=O)(=O)c2ccccc2)n1 -16.9%
CC1CCC(=NNC(=O)Cc2ccccc2)CC1 (centres undefined) -16.9%
O=C(c1csnn1)N1CCC2(CC1)CCN(c1ncccn1)CC2 5.92%
COc1ccc(C(=O)NNC(=O)Cc2ccc(-c3ccccc3)cc2)cc1OC -20.2%
Cc1onc(-c2ccccc2)c1C(=O)NC(CC(=O)O)c1ccc(OC(C)C)cc1 (centres undefined) -19.1%
N[C@@](CCc1ccccc1)(C(=O)O)c1ccccc1 -9.59% [at 11.4 µM]
CC(C)(C)N1C(=O)[C@@H]2[C@H]3C(=CC[C@H]2C1=O)C(=O)[C@H]1O[C@H]1[C@H]3O -0.944% [at 11.4 µM]
Cn1cccc1C(=O)N1CCC[C@@]2(CCN(Cc3nccs3)C2)C1 -7.87%
CC(C)=CCC/C(C)=C/CO/N=C1/C[C@@H](O)[C@@H](O)[C@@H]2[C@@H]3C(=O)N(C[C@@H]4CCCO4)C(=O)[C@H]3CC[C@@H]12 -6.43% [at 11.4 µM]
CCNC(=O)CSc1nnc(C2CC2)n1-c1ccccc1 1%
O=C1CC(=O)N(CCc2ccc(F)cc2)C(=O)N1 16.7%
Cc1nc2ncnn2c(C)c1CCC(=O)NCc1ccccc1 -2.47%
Cc1cc2c(nc1C)CCCN2C[C@H](C)O/N=C1/[C@H]2O[C@@H]2[C@@H](O)[C@H]2[C@H]1CCn1c(=O)n(-c3ccccc3)c(=O)n12 2.9% [at 11.4 µM]
Cc1ccc(S(=O)(=O)O/N=C2/CCCc3occc32)cc1 -10%
Cc1ccc(C(=O)N2C3C=CC(C3)C2(C(F)(F)F)C(F)(F)F)cc1 (centres undefined) -9.14%
CCOC(=O)CCN1C(=O)[C@H]2[C@H]3[C@H](O)[C@H](O)C/C(=N/OC[C@@H](O)COCc4ccco4)[C@@H]3CC[C@@H]2C1=O -1.07% [at 11.4 µM]

AC50, active:
COc1ccc(C(=O)Nc2nc3c(s2)Cc2cc(OC)ccc2-3)cc1 4.47 µM
Cc1cc(N2CCOCC2)ccc1/C=C1\SC(=O)N(C(C)C)C1=O 14.1 µM
COc1cc(/C=C(\C#N)C(=O)NCC2CCCO2)c([N+](=O)[O-])cc1OC (centres undefined) 4.47 µM
CC(Oc1ccccc1)c1ccnn1S(=O)(=O)c1ccccc1 (centres undefined) 25.1 µM
Cc1ccc(-c2nn(-c3ccccc3)cc2/C=N/NS(=O)(=O)c2ccccc2)cc1 4.47 µM
CCCCCCCNS(=O)(=O)c1cccc2c(Cl)cccc12 6.31 µM
Nc1[nH]nc2nc3ccccc3nc12 0.316 µM
O=S(=O)(c1ccccc1)N1CCC2(CCCN(Cc3ccncc3)C2)CC1 12.6 µM
CC1(C)Cc2ccccc2C(NNC(=O)c2ccncc2)=N1 10 µM
CN(C)c1ccc(-c2cncnc2-n2ccnc2)cc1 2.51 µM
Cc1nn(C(C)C(=O)Nc2sc3c(c2C#N)CCCC3)c(C)c1[N+](=O)[O-] (centres undefined) 3.55 µM
Cc1nnc(-c2cccc(Br)c2)c2cn(-c3ccc(Br)cc3)nc12 0.891 µM
CCCC1(C)Nc2ccccc2-c2nc3ccccc3n21 (centres undefined) 8.91 µM
COc1ccc(/C=C(\C#N)C(N)=O)c(OC)c1 1.58 µM
Cc1ccc(CSc2nnc([C@@H]3CCCN3)o2)cc1 15.8 µM
CCOC(=O)NCc1ccc2c(c1)cc(C)n2C 2 µM
Cc1ccc2[nH]c3c(c2c1)CN(C(=O)CN1c2ccc(F)cc2CCC1C)CC3 (centres undefined) 5.62 µM
Cc1cc(C)c(C#N)c(OCC(=O)c2ccc(Br)cc2)n1 1.26 µM
O=C(NC1CCCCCC1)c1cccs1 5.01 µM
Cc1ccc(N=Nc2c(=O)[nH]n3c(C)cc(C)nc23)cc1 12.6 µM
Cc1ccc(-n2c(O)c(/C=N/n3cnnc3)c3ccccc3c2=O)cc1 17.8 µM
COc1cccc(Cn2c(=O)cnc3cncnc32)c1 15.8 µM
CC1CSc2nc3sc4c(c3c(=O)n21)CCCC4 (centres undefined) 3.55 µM
S=C(S)N1CCCC1 12.6 µM
Nc1nc(SC/C=C\c2ccccc2)c2[nH]cnc2n1 5.01 µM
Nc1ccc(C(=O)N/N=C/c2ccccc2)cc1 25.1 µM
Cc1ccc(COn2c(-c3ccc(Cl)cc3)nc3ccc([N+](=O)[O-])cc32)cc1 0.398 µM

AC50, inactive:
CCN(CC)C(=O)CSc1nnc(CNc2ccc(F)cc2)o1
COC(=O)c1ccc(C(NC(=O)c2ccccc2)[C@]2(C)C[C@H]2C2CCCCC2)cc1 (some centres undefined)
